Results from PubChem BioAssay (EPA / NIEHS).
Inconclusive results are not listed. Calls of active or inactive are those of the source. The calls were made as follows, unless noted: active = hit-call score of the fitted dose curve at least 0.9, where 1 is the maximum; inactive = score below 0.9.

Columns and labels:
[1] = molecular target: human Vitamin D Receptor (VDR), VDR (gene 7421) (UniProt P11473); test: ATG_VDR_TRANS: Attagene TRANS-FACTORIAL HepG2 Assay for human Vitamin D Receptor (VDR) (AID 2283022; active = hit-call score of the fitted dose curve at least 0.9, where 1 is the maximum)
Sequence of human Vitamin D Receptor (VDR), VDR (gene 7421) (P11473 whole entry, looked up, the tested form may be a part): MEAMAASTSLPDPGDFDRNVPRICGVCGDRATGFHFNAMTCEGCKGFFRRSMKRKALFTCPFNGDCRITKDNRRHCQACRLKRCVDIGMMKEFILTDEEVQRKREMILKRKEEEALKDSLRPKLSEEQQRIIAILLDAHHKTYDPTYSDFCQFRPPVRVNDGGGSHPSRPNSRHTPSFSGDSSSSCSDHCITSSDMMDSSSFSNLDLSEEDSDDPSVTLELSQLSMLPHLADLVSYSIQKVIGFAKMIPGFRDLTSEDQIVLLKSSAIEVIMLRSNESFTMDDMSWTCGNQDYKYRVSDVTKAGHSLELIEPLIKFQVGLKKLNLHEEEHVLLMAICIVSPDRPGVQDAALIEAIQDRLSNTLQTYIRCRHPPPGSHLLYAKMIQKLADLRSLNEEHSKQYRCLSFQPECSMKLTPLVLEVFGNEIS
Method in brief: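 Fluorescence of labelled reporter cDNA fragments, resolved by capillary electrophoresis, gives mRNA induction after 24 h treatment of HepG2 cells carrying transfected Gal4-fusion reporter units. Activity is fitted in the positive direction with DMSO as baseline.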

[2] = BSK_3C_SRB: Viability Assessment in the BioMAP Diversity Plus: 3C Assay (AID 2283023); settings: primary human endothelial cells (HUVEC);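 also: cells read 24 h after compound dosing; fitted both ways against DMSO so a hit may be signal rise or drop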
Method in brief: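 Cells were dosed with chemical, cultured 24 h, fixed with 10% TCA, stained with 0.1% SRB and read at 560 nm. Human umbilical vein endothelium was used; DMSO served as negative control and baseline.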

[3] = read-out: Matrix Metallopeptidase 1 (MMP1), MMP1 (gene 4312); test: BSK_BE3C_MMP1: BioMAP Diversity Plus: BE3C Assay for Matrix Metallopeptidase 1 (MMP1) Biomarker Activity (AID 2283024); settings: primary human bronchial epithelial cells; actives raise or lower the signal
Method in brief: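 Human primary bronchial epithelial cells (BE3C system) dosed for 24 h; MMP-1 quantified by ELISA. Bidirectional fit against DMSO; cytotoxicity tracked in parallel cultures by SRB total-protein staining.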

[4] = BSK_3C_Vis: BioMAP Diversity Plus: 3C Assay for Morphology Visualization (AID 2283025); settings: primary human endothelial cells (HUVEC);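 also: fitted both ways so gain or loss versus DMSO counts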;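 as to AC50: light microscopy image of cell morphology used as background control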
Method in brief: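 Human umbilical vein endothelial cell morphology was inspected by light microscopy 24 h after chemical dosing; scored bidirectionally relative to DMSO.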

[5] = read-out: Pselectin, SELP (gene 6403); test: BSK_4H_Pselectin: BioMAP Diversity Plus: 4H Assay for Pselectin Biomarker Activity (AID 2283026); settings: primary human endothelial cells (HUVEC); actives raise or lower the signal
Method in brief: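 Primary human umbilical vein endothelial cells were treated 24 h, and cell-surface P-selectin was then quantified by ELISA. Bidirectional fit versus DMSO; cytotoxicity checked in parallel cultures by SRB total-protein staining.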

[6] = BSK_4H_SRB: Viability Assessment in the BioMAP Diversity Plus: 4H Assay (AID 2283027); settings: primary human endothelial cells (HUVEC);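 also: cells exposed to compound for 24 h before staining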;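 as to AC50: curves fitted both ways versus DMSO so AC50 may be loss or gain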
Method in brief: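 Absorbance at 560 nm of SRB-stained total protein served as the viability read-out in confluent primary human umbilical vein endothelium 24 h after chemical treatment. Curves were fitted bidirectionally against DMSO as negative control.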

[7] = read-out: Thrombomodulin, THBD (gene 7056); test: BSK_3C_Thrombomodulin: BioMAP Diversity Plus: 3C Assay for Thrombomodulin Biomarker Activity (AID 2283029); settings: primary human endothelial cells (HUVEC); actives raise or lower the signal
Method in brief: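 Human umbilical vein endothelial cells were exposed to chemicals for 24 h; cell-surface thrombomodulin quantified by ELISA, with bidirectional fitting against DMSO baseline.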

[8] = read-out: Urokinase-type plasminogen activator receptor (uPAR), PLAUR (gene 5329); test: BSK_4H_uPAR: BioMAP Diversity Plus: 4H Assay for Urokinase-type plasminogen activator receptor (uPAR) Biomarker Activity (AID 2283030); settings: primary human endothelial cells (HUVEC); actives raise or lower the signal
Method in brief: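 Chemicals are dosed onto human vascular endothelial primary cells (umbilical vein). After 24 h, uPAR is read by ELISA. Gain or loss of signal is fitted relative to DMSO.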

[9] = read-out: Vascular endothelial growth factor receptor 2 (Homo sapiens) (UniProt P35968); test: BSK_4H_VEGFRII: BioMAP Diversity Plus: 4H Assay for Vascular endothelial growth factor receptor 2 (VEGFR2) Biomarker Activity (AID 2283031); settings: primary human endothelial cells (HUVEC); actives raise or lower the signal;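 as to AC50: cell-surface VEGFR2 protein level quantified by ELISA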
Method in brief: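 VEGFRII levels on human vascular endothelial primary cells were determined by ELISA at 24 hours post-dosing, with gain- or loss-of-signal fitted against DMSO controls.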

[10] = BSK_BE3C_SRB: Viability Assessment in the BioMAP Diversity Plus: BE3C Assay (AID 2283028); settings: primary human bronchial epithelial cells;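 as to AC50: fitted both ways so AC50 may mark signal gain or loss versus DMSO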
Method in brief: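 Overt cytotoxicity was assessed as total protein in confluent human primary bronchial epithelial cultures 24 h after chemical addition, using 0.1% sulforhodamine B staining read at 560 nm.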

Measured: AC50

NC(=O)CCl
not listed: [10]
inactive: all other assays above

CC(C)N(C(=O)CCl)c1ccccc1
active: [2] 20 µM | [4] 14.5 µM | [5] 16.8 µM | [6] 24.5 µM | [10] 29.9 µM | [8] 35.1 µM
inactive: [1] | [3] | [7] | [9]

Cc1cc(C(C)(C)c2ccc(O)c(C)c2)ccc1O
active: [2] 17 µM | [4] 18.7 µM | [5] 17.7 µM | [6] 14.3 µM | [8] 15.3 µM
inactive: [1] | [3] | [7] | [9]

[Cl][Sn]([c]1ccccc1)([c]1ccccc1)[c]1ccccc1
active: [2] 0.188 µM | [3] 0.36 µM | [4] 0.176 µM | [5] 0.0641 µM | [6] 0.192 µM | [10] 0.146 µM | [7] 5 µM | [8] 0.205 µM
inactive: [1] | [9]

CCCCN(CCCC)C(=S)[S-].CCCCN(CCCC)C(=S)[S-].[Ni+2]
not listed: [9] | [10]
inactive: all other assays above

O=c1oc2ccccc2c(O)c1C(CC(O)c1ccc(-c2ccc(Br)cc2)cc1)c1ccccc1 (stereo not given)
active: [2] 10.7 µM | [3] 9.43 µM | [4] 12.6 µM | [5] 6.34 µM | [6] 12.7 µM | [8] 6.9 µM | [9] 5.2 µM
inactive: [1] | [7]

O=C(CCl)NCO
not listed: [10]
inactive: all other assays above

CC(C)(C)c1ccccc1O
not listed: [10]
inactive: all other assays above

O=C(O)C1(c2ccc3c(c2)OC[C@H](Cc2ccc(-c4ccccc4)cc2)[C@H]3O)CCCC1
active: [2] 28 µM | [3] 31.7 µM | [5] 27.1 µM | [6] 20 µM | [10] 26.2 µM
inactive: all other assays above

CCOC(=O)C(SP(=S)(OC)OC)c1ccccc1 (stereo not given)
active: [2] 32.6 µM | [4] 37.5 µM | [5] 20 µM | [6] 29.5 µM | [8] 20 µM
inactive: [1] | [3] | [10] | [7] | [9]

C=CC(Cl)CCl (stereo not given)
inactive: all assays above

CCOC(=O)CC(=O)CCl
active: [5] 11 µM | [7] 4.35 µM
not listed: [10]
inactive: all other assays above

N#CCCC(Br)(C#N)CBr (stereo not given)
active: [2] 5.06 µM | [3] 20 µM | [4] 5.04 µM | [5] 6.62 µM | [6] 6.36 µM | [8] 8.75 µM | [9] 5.39 µM
inactive: [1] | [7]

CC(C)(C)c1cc([N+](=O)[O-])cc(C(C)(C)C)c1O
active: [2] 0.815 µM | [6] 0.0719 µM | [7] 0.0473 µM
not listed: [10]
inactive: all other assays above

Clc1cccc(Cl)c1
not listed: [10]
inactive: all other assays above

Cc1cccc(OP(=O)(Oc2cccc(C)c2)Oc2cccc(C)c2)c1
active: [7] 0.14 µM
inactive: all other assays above

Nc1c(Oc2ccccc2)cc(O)c2c1C(=O)c1ccccc1C2=O
active: [3] 5.87 µM
not listed: [10]
inactive: all other assays above

CN(C)C(=S)S
active: [3] 13.2 µM
not listed: [9]
inactive: all other assays above

O=C(N[C@H]1CN2CCC1CC2)c1ccc2c(c1)OCCO2
inactive: all assays above

O=S(=O)(C(Cl)(Cl)Cl)C(Cl)(Cl)Cl
inactive: [1]
active: [2] 1.12 µM | [3] 7.31 µM | [4] 4.25 µM | [5] 1.1 µM | [6] 0.932 µM | [7] 10.1 µM | [8] 1.45 µM | [9] 0.327 µM

Cc1ccc(OP(=O)(Oc2ccc(C)cc2C)Oc2ccc(C)cc2C)c(C)c1
active: [2] 12 µM | [5] 12.9 µM
not listed: [10]
inactive: all other assays above

Cc1ccccc1OP(=O)(Oc1ccccc1C)Oc1ccccc1C
inactive: [1] | [7]
active: [2] 6.89 µM | [3] 5.4 µM | [4] 12.5 µM | [5] 8.88 µM | [6] 15.2 µM | [10] 16 µM | [8] 11.7 µM | [9] 9.28 µM

CC(C=O)Cc1ccc2c(c1)OCO2 (stereo not given)
inactive: all assays above
